# Source: PubChem BioAssay (NCATS)
# Records with an inconclusive call do not appear. A number with no mark means an inactive call. The source made the active and inactive calls. Calls come from the whole dose curve; as a rule, active = well fitted cell-killing curve with a large enough effect; inconclusive = small, poorly fitted or top-dose-only effect; inactive = flat fitted curve, though single readings scatter. Peptide text beside a SMILES is read from it. * marks the point of attachment. Hexanoyl = CCCCCC(=O)*
# Experiment: HEK-293 Cancer Cell Toxicity qHTS against the NCATS CANVASS Library (AID 1347355); note: nearly all actives have a fitted effect of over 65% in size
# Conditions: HEK-293 viability, CellTiter-Glo luminescence, 72 h; series mostly up to 46.1 µM; activity change, negative = cytotoxicity: at the top concentration
# From the text: Natural products and their derivatives continue to be wellsprings of nascent therapeutic potential. However, many laboratories have limited resources for biological evaluation, leaving their previously isolated or synthesized compounds largely or completely untested. To address this issue, the Canvass library of natural products was assembled (https://tripod.nih.gov/canvass), in collaboration with academic and industry researchers, for quantitative high-throughput screening (qHTS) across a diverse set of cell-based and biochemical assays. The pure (>85% purity by liquid chromatography/mass spectrometry [LC/MS]) Canvass library of 346 natural products were submitted by 45 academic laboratories and companies around the world. We collected pure natural products to circumvent deconvolution and structure elucidation due to time and resource limitations. The library was formatted into 1536-well plates and evaluated in 50 qHTS (in an 11-pnt concentration series) bioassays with broad scope of disease-relevant mechanisms. The resulting data set from 50 different assays was then systematically analyzed to identify overall trends and specific natural products with interesting biological activities. Reported herein are the results of each individual qHTS and their corresponding assay protocol. National Center for Advancing Translational Sciences (NCATS), Rockville, MD National Institute of Health (NIH), Bethesda, Maryland
# Cancer Cell Toxicity COV-362, OV-KATE, OV-SAHO, UWB1.289, UWB1.289-WTBRCA1, HEK-293, HPAF-II, Panc-1005, SW1088, and U-118MG-screen protocol. 1. In a 1536 well, white solid bottom tissue culture plates (Corning 7494), corresponding cells (COV-362, OV-KATE, OV-SAHO, UWB1.289, UWB1.289-WTBRCA1, HEK-293, HPAF-II, Panc-1005, SW1088, or U-118MG) were dispensed in each well at a final concentration of 1000 cells / well (6uL volume) using the Multidrop Combi (Thermo Fisher Scientific) dispenser. 2. The plates were incubated for 4 hours at 37 degrees C/5% CO2/95% Rh. 3. Compounds were pin transferred (~23nL volume) via Wako Pin-tool (Wako Automation, Richmond VA) equipped with a 1536 pin head. The assay plates were treated with compounds in an 11-pnt concentration series with a final concentration range of […] to 85uM. 4. Bortezomib was used as a single dose control (0.5mM column 4, rows 1 - 32) at a final concentration of 1.9uM and as a 16pnt titration (1mM; 1:2 dilution; 16-points; n = 2; column 3, rows 1 - 32) with final concentration range of 0.1nM - 3.8uM. 5. The assay plates were incubated for 72 hours at 37 degrees C/5% CO2/95% Rh. 6. 3uL CellTiter-Glo detection reagent was then added to the plates (columns 2 - 48, rows 1 - 32) and incubated at room temperature for additional 15min. 7. Luminescence signal was acquired via the ViewLux plate reader (PerkinElmer) using a clear filter, 2 second exposure and 2x binning settings.
# % is set by controls: 0 for no effect and ±100 for the full control effect; potency is the fitted concentration of half-maximal effect.
SMILES,Potency,outcome,"activity change, negative = cytotoxicity"
C/C(=C\[C@H](C)C(=O)C[C@H](O)CC1CC(=O)NC(=O)C1)[C@@H]1OC(=O)CCCC/C=C/C[C@@H](O)[C@@H]1C,7.43 µM (active),–,–
CC1=C[C@H]2[C@H]3C(=O)C(c4ccc(O)cc4)=C[C@@]3(c3ccc(O)cc3)[C@@H]1C(=O)[C@]2(C)O,0.235 µM (active),–,–
C/C=C/[C@H]1[C@H]2C(=O)c3c(O)c(C)c(O)c(C)c3[C@]1(C(=O)O)C(=O)C=C2C,–,inactive,–
O=Cc1ccc2n1C[C@]1(OC2)O[C@H](CO)[C@@H](O)[C@@H]1O,–,inactive,–
C/C=C1/CN2C3CC1C1C=CC(=O)N4c5ccccc5[C@@]3(C[C@@H]2C2=C[C@H]3C5CC6N(CC[C@@]67c6ccccc6N(C2=O)[C@@H]37)C/C5=C/C)[C@H]14 (stereo not given in full),9.35 µM (active),–,–
CN1CCc2cc3c(c4c2C1(C)C(=O)c1cc(O)ccc1-4)OCO3 (stereo not given),18.7 µM (active),–,–
CCCCCC(=O)N[C@@H](CC(C)C)C(=O)N[C@H](C=O)CCC(=O)O (Hexanoyl-Leu-Glu-aldehyde),–,inactive,–
C/C(=C\[C@@H](C)CC/C=C/CC/C=C/C(=O)O)[C@H](O)[C@H](C)C(=O)CCCC1CC(=O)NC(=O)C1,–,–,2.28%
C=CC(CCCCC)C1C(=O)NC(=O)C1C(=O)C1C2C(C)CC(C(=O)O)CC2CC1(O)C(=O)/C=C/C (stereo not given),–,–,-11.1%
CC(C)=CC[C@H]1C[C@@]2(CC=C(C)C)C(=O)[C@](CC=C(C)C)(C(=O)C(C(=O)c3ccccc3)=C2O)C1(C)C,23.5 µM (active),–,–
CC(C)=CCC[C@]1(C)[C@H]2CC(=O)[C@@]3(CO3)[C@@H]1C2,–,–,-10.9%
C/C(=C\[C@H](C)C(=O)/C=C/CC1CC(=O)NC(=O)C1)[C@@H]1OC(=O)/C=C/CC/C=C/C[C@@H](O)[C@@H]1C,3.72 µM (active),–,–
C=C1CC[C@@H](O[C@H]2C[C@@](O)([C@H](C)NC(=O)c3[nH]c(C)c(Cl)c3Cl)[C@H](O)[C@@H](C)O2)[C@@H]2C=C[C@H](C)C(/C(O)=C3/C(=O)[C@H](C(C)C)N([C@@H]4O[C@H](C)[C@H](OC(N)=O)[C@H](OC(C)=O)[C@@H]4OC)C3=O)[C@@H]12 (stereo not given in full),–,–,-11%
CO[C@H]1[C@@H](OC(=O)/C(C)=C\[C@@H]2O[C@@H]2[C@H]2O[C@H]2C)[C@H](O)[C@H](OCC23C[C@@H]4[C@H](C)CC[C@H]4C4(C=O)CC2C=C(C(C)C)C34C(=O)O)O[C@@H]1C (stereo not given in full),–,–,3.53%
Cc1cc(O)cc2c1C(=O)c1c(O)cc(O)cc1C2=O,–,inactive,–
C=C[C@]1(C)CC[C@@H]([C@H](C)C(=O)CC=C(C)C)O1,–,–,-6.56%
C/C(=C\[C@H](C)C(=O)C[C@H](O)CC1CC(=O)NC(=O)C1)[C@@H]1OC(=O)CCCC/C=C/[C@@H](O)C[C@@H]1C,9.35 µM (active),–,–
CC[C@@H]1[C@H](C)[C@H](c2cc(OC)c(OC)cc2OC)[C@@H](C)[C@H](c2cc(OC)c(OC)cc2OC)[C@]12C=C(OC)C(=O)C=C2OC,26.4 µM (active),–,–
COc1cc(/C=C/C(=O)OC[C@@H](Cc2ccc(O)c(OC)c2)[C@@H](COC(=O)/C=C/c2ccc(O)c(OC)c2)Cc2ccc(O)c(OC)c2)ccc1O,11.8 µM (active),–,–
C/C(=C\[C@@H](C)CC/C=C/CC/C=C/C(=O)O)[C@@H](O)[C@H](C)C(=O)CCCC1CC(=O)NC(=O)C1,–,–,-1.52%

SMILES,Potency,outcome,"activity change, negative = cytotoxicity"
[C-]#[N+][C@@]12C(=O)[C@@H]3[C@@H](O[C@@]4(C(=O)N(C)c5cccc1c54)C3(C)C)C(=O)[C@@]2(C)C=C,–,–,1.53%
C/C=C(/CO)C(=O)O[C@@H]1[C@H](O)[C@@H](C(=O)OC)O[C@@H]2C[C@H]3OC(n4cnc5c(N)ncnc54)[C@H](OC)[C@H]3O[C@@]12O (stereo not given in full),–,–,-5.93%
C/C1=C/[C@@H](C)[C@H](O)C/C=C/CC/C=C/C(=O)O[C@@H]1[C@H](C)C(=O)CCCC1CC(=O)NC(=O)C1,20.9 µM (active),–,–
C=C1C[C@H]2O[C@@H]3[C@@H]4[C@H](CC[C@@](C)(O)[C@@H]42)[C@H](C)COC3(C)[C@@H](OC(=O)CCCCCCC)C[C@H]1O (stereo not given in full),23.5 µM (active),–,–
COc1cc2c(c(O)c1O)C(=O)c1c(coc1C)C2=O,9.35 µM (active),–,–
COC(=O)[C@@]1(C)CCC[C@]2(C)c3cc(OC)ccc3CC[C@@H]12,–,–,-7.13%
COc1ccc([C@@H]2CC(=O)c3c(cc(O)c(C/C=C(\C)CCC=C(C)C)c3O)O2)cc1,–,–,-14.6% [at 9.19 µM]
COc1c(O)cc(O)c2c(=O)cc(-c3ccccc3)oc12,–,–,-5.97%
C=C1CCC2C(C)(C(=O)O)CCC(CC/C(C)=C/C(=O)NC(CCC(N)=O)C(=O)O)[C@@]2(C)C1 (stereo not given in full),–,inactive,–
C=C1C(=O)O[C@H]2[C@H]1CCC(C)=C1CC[C@@](C)(O)[C@@H]12,9.35 µM (active),–,–
C=C1C[C@]23C=CC(=O)[C@@](C)(CCCC(C)C(=O)N[C@@H](CO)C(=O)O)[C@@H]2C[C@@H]1CC3 (stereo not given in full),–,inactive,–
COc1cc(O)c(C(=O)[C@@H]2[C@H](CC=C(C)C)C(C)=CC[C@H]2c2ccccc2)c(O)c1,20.9 µM (active),–,–
CC[C@@H](c1cc(OC)c(OC)cc1OC)[C@H](C)[C@@H](/C(C)=C/c1cc(OC)c(OC)cc1OC)c1cc(OC)c(OC)cc1OC,16.6 µM (active),–,–
C/C(=C\[C@H](C)C(=O)CCCC1CC(=O)NC(=O)C1)[C@@H]1OC(=O)/C=C/CC/C=C/[C@H](O)[C@@H](O)[C@@H]1C,0.662 µM (active),–,–
COc1cc2ccc(=O)oc2c(O)c1O[C@@H]1O[C@H](CO)[C@@H](O)[C@H](O)[C@H]1O,–,–,1.13% [at 27.5 µM]
CO/C=C/C(=O)c1cc2cnc3c(N)cc(=NC(=O)C(C)C)c([nH]1)c23,0.166 µM (active),–,–
CN1CC[C@]23c4ccccc4N[C@H]1[C@]21CCN(C)[C@H]3Nc2ccccc21,–,–,-11.1%
CO[C@@H](C[C@@H](C)[C@@H](O)/C=C/C=C/CNC(=O)C(C)(C)[C@H](O)\C(C)=C/C=C\C=C\Cc1cnco1)[C@]1(O)[C@@H](C)C(=O)N(C)[C@@]12COC2=O,–,inactive,–
C[C@H](CCC(O)C(C)(O)CO)[C@@]1(O)CC[C@@]2(C)C3=C(CC[C@@]21C)[C@@]1(C)CCC(OC(=O)CCC(=O)O)C(C)(C)[C@@H]1CC3 (stereo not given in full),–,–,-18.8%
CCC(=O)CCCCC[C@@H]1NC(=O)[C@H]2CCCCN2C(=O)[C@H](C(C)C)NC(=O)[C@H](Cc2cn(OC)c3ccccc23)NC1=O,5.26 µM (active),–,–
